# Test results taken from ChEMBL document CHEMBL4513135, “CO-ADD screening of IQOG CSIS (Spain) compounds”.
# Measured potencies and affinities stand elsewhere.
# Tested on: Staphylococcus aureus
# Conditions: Concentration 32 ug.mL-1; ASSAY_TEST Inhibition of Bacterial Growth; detection method Absorption (OD600); MEDIA CAMHB; plate type 384well; NBS; CORNING #3640; time 18 hr
row,SMILES,Inhibition [%]
1,C#CCN(C)Cc1cc2cc(OCCCC3CCN(Cc4ccc(C#N)cc4)CC3)ccc2n1C,8.98
2,N#CC1=C(N)Oc2ccc3ccccc3c2C1c1ccccc1 (stereo not given),40.09
3,N#Cc1cc(C#N)c(NCCC2CCN(Cc3ccccc3)CC2)nc1N,49.11
4,CC1=NC(=Cc2ccccc2)C(=O)S1,13.03
5,N#CC1=C(Cl)Oc2c(ccc3ccccc23)C1c1ccc([N+](=O)[O-])cc1 (stereo not given),7.21
6,N#CC1=C(N)Oc2ccc3ccccc3c2C1c1ccc(O)cc1 (stereo not given),42.7
7,Nc1c2c(nc3c1C(c1ccccc1)c1ccc4ccccc4c1O3)CCCC2 (stereo not given),23.6
8,CCOC(=O)c1c[nH]c2ccc(OC)cc12,4.86
9,CC(C)(C)OC(=O)Nc1ccc(Cl)cn1,37.58
10,NC(=O)c1cc2cc(OCc3ccccc3)ccc2[nH]1,21.34
11,C=C1CN(C)c2c(C#N)cc(C#N)c(=N)n21,13.03
12,COc1ccc(C2C(C#N)=C(Cl)Oc3c2ccc2ccccc32)cc1OC (stereo not given),-3.84
13,NNC(=O)c1cc2ccccc2n1Cc1ccccc1,-21.85
14,COc1nc2ccccc2cc1C=O,17.37
15,N#Cc1c(N)nc(S)c(C#N)c1-c1ccccc1,14.03
16,CCCCCCC(C)NNC(=O)c1cc2ccccc2[nH]1 (stereo not given),-0.84
17,COc1ccc2c(c1)cc(C(=O)O)n2C,20.8
18,CSC1=NC(=Cc2ccccc2)C(=O)N1C,5.89
19,O=Cc1cc2ccccc2nc1Cl,19.39
20,COc1ccc2c(c1)cc(/C=C/[N+](=O)[O-])n2C,10.15

row,SMILES,Inhibition [%]
1,CC(=O)Nc1nc(Cl)c(C#N)c(-c2ccccc2)c1C#N,21.15
2,O=C(N/N=C/c1c[nH]c2ccccc12)C(c1ccccc1)c1ccccc1,7.26
3,C#CCNc1nc(NC2CCN(Cc3ccccc3)CC2)c(C#N)c(-c2ccccc2)c1C#N,-5.25
4,CC1CC(=O)Nc2c1c(Cl)nc1nc3c(c(N)c21)CCCC3 (stereo not given),34.68
5,CC(=O)O[C@H]1CC[C@H](NC(=O)c2ccccc2)CC1,27.4
6,Cc1ccc(C2c3ccc4ccccc4c3Oc3nc4c(c(N)c32)CCCC4)cc1.Cl (stereo not given),-4.06
7,Nc1c2c(nc3c1CC(c1c(Cl)cccc1Cl)C(=O)N3)CCCC2 (stereo not given),22.21
8,Cc1nc2c3cnn(-c4ccccc4)c3nc(C)n2n1,14.43
9,C#CCN(C)c1nc(N(C)CC#C)c(C#N)cc1C#N,20.85
10,Cc1ccc(CNNC(=O)c2c[nH]c3ccccc23)cc1,-8.4
11,CCOC(=O)c1cn(C)c2ccccc12,5.67
12,C#CCN(C)c1nc(NC2CCN(Cc3ccccc3)CC2)c(C#N)c(-c2ccccc2)c1C#N,0.44
13,Cc1nc(NO)c2c(C)nn(-c3ccccc3)c2n1,6.32
14,Cn1cc(C(=O)NN)c2ccccc21,4.01
15,CCOC(=O)/C(=C\c1ccccc1)C(=O)c1ccccc1,9.55
16,C#CCNc1nc(NCCC2CCN(Cc3ccccc3)CC2)c(C#N)cc1C#N,-4.51
17,Nc1c2c(nc3c1C(c1ccc([N+](=O)[O-])cc1)c1c(ccc4ccccc14)O3)CCCC2 (stereo not given),18.24
18,COc1ccc2c(c1)cc(C(=O)Nc1ccccc1)n2C,20.93
19,C#CCN1CCc2nc3nc(N(C)C)c(C#N)cc3c(N)c2C1,32.37
20,CNN=C1N=C(SCc2ccccc2)SC1=O,8.05

# Tested on: Escherichia coli
# Conditions: Concentration 32 ug.mL-1; ASSAY_TEST Inhibition of Bacterial Growth; detection method Absorption (OD600); MEDIA CAMHB; plate type 384well; NBS; CORNING #3640; time 18 hr
row,SMILES,Inhibition [%]
1,C#CCN(C)Cc1cc2cc(OCCCC3CCN(Cc4ccc(C#N)cc4)CC3)ccc2n1C,-18.18
2,N#CC1=C(N)Oc2ccc3ccccc3c2C1c1ccccc1 (stereo not given),-6.38
3,N#Cc1cc(C#N)c(NCCC2CCN(Cc3ccccc3)CC2)nc1N,-25.69
4,CC1=NC(=Cc2ccccc2)C(=O)S1,9.12
5,N#CC1=C(Cl)Oc2c(ccc3ccccc23)C1c1ccc([N+](=O)[O-])cc1 (stereo not given),-24.25
6,N#CC1=C(N)Oc2ccc3ccccc3c2C1c1ccc(O)cc1 (stereo not given),-6.77
7,Nc1c2c(nc3c1C(c1ccccc1)c1ccc4ccccc4c1O3)CCCC2 (stereo not given),-5.04
8,CCOC(=O)c1c[nH]c2ccc(OC)cc12,9.94
9,CC(C)(C)OC(=O)Nc1ccc(Cl)cn1,-2.82
10,NC(=O)c1cc2cc(OCc3ccccc3)ccc2[nH]1,-8.75
11,C=C1CN(C)c2c(C#N)cc(C#N)c(=N)n21,-14.43
12,COc1ccc(C2C(C#N)=C(Cl)Oc3c2ccc2ccccc32)cc1OC (stereo not given),-30
13,NNC(=O)c1cc2ccccc2n1Cc1ccccc1,-14.39
14,COc1nc2ccccc2cc1C=O,18.39
15,N#Cc1c(N)nc(S)c(C#N)c1-c1ccccc1,9.92
16,CCCCCCC(C)NNC(=O)c1cc2ccccc2[nH]1 (stereo not given),6.64
17,COc1ccc2c(c1)cc(C(=O)O)n2C,-7.03
18,CSC1=NC(=Cc2ccccc2)C(=O)N1C,10.03
19,O=Cc1cc2ccccc2nc1Cl,16.87
20,COc1ccc2c(c1)cc(/C=C/[N+](=O)[O-])n2C,1.2

row,SMILES,Inhibition [%]
1,CC(=O)Nc1nc(Cl)c(C#N)c(-c2ccccc2)c1C#N,-6.98
2,O=C(N/N=C/c1c[nH]c2ccccc12)C(c1ccccc1)c1ccccc1,7.64
3,C#CCNc1nc(NC2CCN(Cc3ccccc3)CC2)c(C#N)c(-c2ccccc2)c1C#N,-23.87
4,CC1CC(=O)Nc2c1c(Cl)nc1nc3c(c(N)c21)CCCC3 (stereo not given),-17.09
5,CC(=O)O[C@H]1CC[C@H](NC(=O)c2ccccc2)CC1,-7.44
6,Cc1ccc(C2c3ccc4ccccc4c3Oc3nc4c(c(N)c32)CCCC4)cc1.Cl (stereo not given),12.44
7,Nc1c2c(nc3c1CC(c1c(Cl)cccc1Cl)C(=O)N3)CCCC2 (stereo not given),31.42
8,Cc1nc2c3cnn(-c4ccccc4)c3nc(C)n2n1,10.35
9,C#CCN(C)c1nc(N(C)CC#C)c(C#N)cc1C#N,-13.82
10,Cc1ccc(CNNC(=O)c2c[nH]c3ccccc23)cc1,-3.7
11,CCOC(=O)c1cn(C)c2ccccc12,4.13
12,C#CCN(C)c1nc(NC2CCN(Cc3ccccc3)CC2)c(C#N)c(-c2ccccc2)c1C#N,-3.84
13,Cc1nc(NO)c2c(C)nn(-c3ccccc3)c2n1,4.93
14,Cn1cc(C(=O)NN)c2ccccc21,20.35
15,CCOC(=O)/C(=C\c1ccccc1)C(=O)c1ccccc1,10.95
16,C#CCNc1nc(NCCC2CCN(Cc3ccccc3)CC2)c(C#N)cc1C#N,-8.4
17,Nc1c2c(nc3c1C(c1ccc([N+](=O)[O-])cc1)c1c(ccc4ccccc14)O3)CCCC2 (stereo not given),7.89
18,COc1ccc2c(c1)cc(C(=O)Nc1ccccc1)n2C,-8.29
19,C#CCN1CCc2nc3nc(N(C)C)c(C#N)cc3c(N)c2C1,-3.45
20,CNN=C1N=C(SCc2ccccc2)SC1=O,4.4
